Screens: PubChem, National Center for Advancing Translational Sciences (NCATS)
RORgamma inh – blocks mouse ROR gamma transcriptional activity; AID 2551; Potency, µM (highest dose often 53.6 µM), without a hit: top-dose activity change, negative = inhibition, actives largely listed as inhibitors; Drosophila S2 Gal4-RORgamma UAS-luciferase reporter, 20 h; 310,000 compounds, 5.4% hits; further: on the % scale 0 is the no-effect control and ±100 the full control effect; nearly all actives have a fitted effect of over 60% in size
Target sequence (P51450 whole entry, looked up, the tested form may be a part): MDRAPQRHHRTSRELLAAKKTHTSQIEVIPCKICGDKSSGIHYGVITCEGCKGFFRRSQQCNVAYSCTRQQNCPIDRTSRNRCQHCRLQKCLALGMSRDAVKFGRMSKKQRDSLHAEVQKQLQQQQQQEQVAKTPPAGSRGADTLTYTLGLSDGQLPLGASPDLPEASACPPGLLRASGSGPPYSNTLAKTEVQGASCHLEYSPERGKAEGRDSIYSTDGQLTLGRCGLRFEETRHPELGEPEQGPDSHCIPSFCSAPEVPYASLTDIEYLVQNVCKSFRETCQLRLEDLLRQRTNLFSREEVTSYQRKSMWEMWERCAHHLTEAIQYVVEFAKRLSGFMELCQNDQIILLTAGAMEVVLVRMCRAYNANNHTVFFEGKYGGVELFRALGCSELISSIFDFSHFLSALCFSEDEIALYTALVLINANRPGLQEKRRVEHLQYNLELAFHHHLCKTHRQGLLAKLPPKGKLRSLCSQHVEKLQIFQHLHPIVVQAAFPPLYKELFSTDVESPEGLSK
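ROR gamma transcriptional activity was tracked as Gal4-UAS luciferase output in stably transfected Drosophila Schneider cells, with compound added 1 hr before 700 uM copper sulfate induction and a 20 hr ambient-temperature incubation.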
SW480 rerep – induces DNA re-replication in SW480 colon adenocarcinoma cells; SW480 DNA re-replication, Hoechst DNA content imaging, 48 h; Potency, µM (titrated, usually from 46.1 µM), for the others: top-dose re-replication activation, most hits filed as activators; 340,000 compounds, 1.8% hits; AID 624297; further: % of control where 0% means no effect; nearly all actives have a fitted effect of over 55% in size
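First, 250 cells per well were seeded. Next, compound or vehicle (23 nL) was pinned in, plates sat 48 hr at 37 C. Finally Hoechst was added for 40 min before fluorescence scanning.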
Gal4-VP16 FLuc – counter-screen for ROR gamma inhibitors: Gal4-VP16 reporter; Drosophila S2 Gal4-VP16 UAS-luciferase, luminescence, 20 h; 310,000 compounds, 3.5% hits; Potency, µM (series often up to 53.6 µM), inactives show at the top dose activity, negative = inhibition, actives largely listed as inhibitors;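 further: Gal4-VP16 expression switched on by copper sulfate through the metallothionein promoter; on the % scale 0 is the no-effect control and ±100 the full control effect; nearly all actives have a fitted effect of over 50% in size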
ELG1 DNA repair – inhibitors of ELG1-dependent DNA repair in HEK293T cells; HEK293T ELG1-luciferase reporter, luminescence, 16 h; DNA damage induced by 5-fluorouridine; Potency, µM (series often up to 46.1 µM), for inactives: top-dose activity change, negative = inhibition, most hits filed as inhibitors; 330,000 compounds, 2.3% hits; AID 504467; further: on the % scale 0 is the no-effect control and ±100 the full control effect; nearly all actives have a fitted effect of over 55% in size
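Step one: seed 2,000 cells per well. Step two: pin-transfer compound or DMSO alongside 5-fluorouridine. Step three: incubate 16 hr, 37 °C, 5% CO2. Step four: add ONE-Glo, wait 30 min, read luminescence.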
MCF10A rereplic – DNA re-replication induction in MCF 10a cells; 350,000 compounds, 2.9% hits; Potency, µM (top dose mostly 46.1 µM), without a hit: at the highest dose activity, positive = re-replication, most hits filed as activators; MCF 10A DNA re-replication, Hoechst nuclear intensity, 48 h; AID 624296; further: % of control where 0% means no effect; nearly all actives have a fitted effect of over 50% in size
Numbers without * were called inactive; u = inconclusive; x = no result given; [ ] = dose if it differs, or a comment. This is a sample that favours compounds with a hit; in the whole collection about 10% have one here. The call rests on the fitted dose curve; in most records, active means well fitted curve in the direction sought with a large enough effect; inconclusive means small, poorly fitted or top-dose-only effect, or another doubt; inactive means no such curve, though single readings can be large; an effect the other way counts as inactive or inconclusive. Potency means the concentration at half of the fitted maximal effect.

SMILES	RORgamma inh	SW480 rerep	Gal4-VP16 FLuc	ELG1 DNA repair	MCF10A rereplic
Fc1ccc(N2N=C(c3cccs3)CC2c2ccccc2)cc1 (centres undefined)	28%	5.8µM*	1%	u	2.6µM*
CCN(CC)C(=O)CNc1ccc(C(F)(F)F)cc1[N+](=O)[O-]	0%	-1%	-3%	-6%	4%
CN1CCN(c2ccnc(-c3ccoc3)n2)CC1	-1%	x	5%	x	x
COc1ccc(-c2nc(CN3CCN(c4cc(C)nc(C)c4)CC3)c(C)o2)c2ccccc12	2%	u	-2%	13%	16µM*
CCCCN(C)CC(O)Cn1cc(/C=C/C(=O)c2ccc(C)cc2)c2ccccc21 (centres undefined)	u	u	u	-5%	u
N#CCCC1CCCC=C1N(Cc1ccccc1)C(=O)C(Cl)Cl (centres undefined)	6%	4%	-4%	6%	10µM*
CN(NC(=O)c1ccc(Cl)cc1)c1nc(-c2ccccc2)nnc1C(F)(F)F	18%	-2%	-9%	u	u
O=C(Cc1cc2ccccc2o1)NCc1ccc(F)cc1	15%	u	16%	-27%	12µM*
COc1ccc(O)c(C(=O)CC(=O)c2cccnc2)c1	x	-10%	x	x	-11%
NNC(=O)COc1ccc(-c2n[nH]c(C(F)(F)F)c2-c2ccc(Br)cc2)c(O)c1	u	-79%	u	u	18µM*
O=C(NC(=S)NNC(=O)c1ccccc1[N+](=O)[O-])c1ccc(Br)cc1	6.3µM*	0%	6.3µM*	13%	14%
CC(Sc1nnc(-c2ccc(OC(F)F)cc2)n1N)C(=O)NCC1CCCO1 (centres undefined)	x	-1%	x	4%	1%
O=S(=O)(CCN1CCOCC1)c1ccc(OC(F)(F)F)cc1	-7%	4%	-6%	3%	8%
COc1ccc(S(=O)(=O)N2c3ccccc3OCC2CC(=O)O)cc1 (centres undefined)	-15%	u	-3%	-36%	u
CC(Oc1ccccc1)C(=O)OCC(=O)Nc1ccc2c(c1)OCO2 (centres undefined)	x	-8%	x	9%	2%
COc1ccc(C2CC3(CC(C)(C)NC(=O)N3)Oc3cc(O)ccc32)cc1 (centres undefined)	u	-11%	21%	-14%	-1%
Cc1ccc(C(=O)Nc2nc(C)c(C(=O)Nc3ccc4c(c3)CCC4)s2)cc1	5%	5.8µM*	-9%	u	1µM*
CCCc1cc(NCCCn2ccnc2)n2nc(C)c(-c3ccccc3)c2n1	u	-4%	-3%	u	u
O=S(=O)(Nc1cccc(Cl)c1)c1cccc(-n2cnnn2)c1	x	-4%	x	2%	1%
CC(C)C[C@H](NC(=O)c1nc[nH]c1C(=O)NCCCCCN)C(=O)OCc1ccccc1	x	-21%	x	17%	u
CCC(C)NS(=O)(=O)c1ccc(OCC(=O)N2CCCC2)cc1 (centres undefined)	-14%	-4%	-6%	-1%	-5%
CCOc1ccccc1NC(=O)CN1C(=O)COc2ccc(S(=O)(=O)N3CCOCC3)cc21	-10%	u	-9%	11%	u
CC(C)NC(=S)N/N=C/C1=CCC2CC1C2(C)C (centres undefined)	0.79µM*	-4%	1.8µM*	10%	3%
CCCCC(=O)Nc1cccc(-c2nnc(-c3ccccc3)o2)c1	u	-7%	u	u	-11%
CC(C)(C)c1cc(NCc2ccccn2)n2ncc(-c3ccc(Cl)cc3)c2n1	0.56µM*	-6%	u	u	11%
SMILES	RORgamma inh	SW480 rerep	Gal4-VP16 FLuc	ELG1 DNA repair	MCF10A rereplic
CC(C)(C)c1ccc(C2(C)NC(=O)NC2=O)cc1 (centres undefined)	28%	-4%	-2%	13%	17%
Cc1ccc(S(=O)(=O)COCCN2CCN(S(=O)(=O)c3ccc(C)cc3)CCC2=O)cc1	10%	x	5%	x	x
CC(=O)c1c(C)n(CCO)c2ccc(O)cc12	2%	-11%	-1%	-17%	-6%
COc1cc(NC(=S)NCCC(c2ccccc2)c2ccccc2)cc(OC)c1	4.5µM*	u	8.9µM*	-20%	-8%
Cc1cc(C)c(C)c(N=Nc2nc3ccccc3n2C)c1C	2.2µM*	u	5.6µM*	u	21%
Cc1ccc(C(=O)Nc2ncc(C)s2)o1	u	-11%	-7%	u	20%
C=CCn1c(N)c(C(=O)Nc2ccccc2)c2nc3ccccc3nc21	-43%	22%[9.22 µM]	2%	u	5.6µM*
Cc1ccc(N2C(=O)CC(Sc3nccc(C)n3)C2=O)cc1 (centres undefined)	18µM*	-2%	u	1%	-1%
NS(=O)(=O)c1ccc(CCNCc2cc(Br)ccc2OCc2ccccc2F)cc1	-18%	u	13µM*	u	u
Cc1c(C(=O)N2CCc3ccccc3C2)oc2ccc(S(=O)(=O)N3CCCCCC3)cc12	u	8%	-10%	16µM*	u
Cc1ccc2cc(CN(c3ccccc3)S(=O)(=O)c3ccccc3)c(=O)[nH]c2c1	11%	-18%	-18%	12%	6%
CN(CC(=O)Nc1cccc(F)c1)C(=O)C1CCC(C(=O)N(C)CC(=O)Nc2cccc(F)c2)CC1 (centres undefined)	x	-12%	x	x	u
Cc1cccc(NC(=S)NCCCN2CCOCC2)c1	-13%	1%	-2%	-3%	-2%
Clc1ccccc1-c1nc(-c2cccnc2)no1	u	-2%	-18%	x	u
CC1=NNC(=O)/C1=C\c1cn(-c2ccccc2)nc1-c1ccccc1	1.1µM*	10%	2%[10 µM]	u	3.7µM*
Cc1csc(NC(=O)c2ccc(Cn3nc(C)c(Br)c3C)o2)n1	-12%	-2%	u	9.2µM*	u
Cc1cc(C)c(OCCCCNCc2ccccc2)c(Cl)c1	-44%	u	-5%	-10%	23µM*
COc1ccc(C(=O)N=c2nc3ccccn3s2)cc1	2.2µM*	-9%	4µM*	u	-6%
COc1ccc(NC(=O)c2nc3ccccc3s2)cc1	-41%	-691%	u	u	0%
COc1cccc(OCC(O)CO)c1 (centres undefined)	-1%	1%	1%	5%	1%
CC(=O)N1CCN(Cc2nc(C(c3ccccc3)c3ccccc3)no2)CC1	19%	0%	5%	-11%	-11%
CCCC(=O)NC(c1ccc(C)cc1)c1ccc2cccnc2c1O (centres undefined)	1.6µM*	u	2.2µM*	u	21µM*
O=c1c2c(nc3cc(-c4cccc(F)c4)[nH]n13)CCC2	6%	-31%	-10%	u	3%
CCc1ccc2c(Cl)c(C(=O)N/N=C/c3c[nH]c4ccccc34)sc2c1	8.9µM*	u	-7%	14%	u
COc1ccc(N=Nc2ccc3ccccc3c2)c(O)c1	-30%[1.91 µM]	-4%	u	u	-2%
CCCc1ccc(Oc2cn[nH]c2-c2ccc(O)cc2O)cc1	16µM*	u	-27%	-21%	u
COC(=O)[C@@]1(Cc2ccc(OC)cc2)[C@H]2c3cc(C(=O)N(C)C)n(Cc4cc(F)c(F)c(F)c4)c3C[C@H]2CN1C(=O)c1ccccc1	11%	x	6%	x	x
O=S(=O)(Nc1cccc(CCc2ccccn2)c1)c1ccc2ccccc2c1	7.9µM*	0%	2.5µM*	6%	6%
N#CC1=C(N)Oc2cc(N)ccc2C1c1ccc(Cl)cc1 (centres undefined)	-9%	u	1%	-6%	u
